Source: PubChem
An excerpt weighted towards active compounds, which were near 5.3% of everything screened.
PostGolgi yeast: growth inhibition of a yeast mutant, post-Golgi transport screen; post-Golgi transport phenotypic cell assay; inhibition, % at 10 µM; 98,000 compounds, 0.9% hits;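 also: yeast cells grown in 1536-well plates; yeast grown about 18 h at 30C before absorbance read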
Measles CPE: protection of cells from measles virus | protection (pct of control), % at 4 µM | 140,000 compounds, 1.5% hits | Measles virus-infected cells, CPE protection, absorbance; in the data active = protection mostly above about 24%, no sharp cut-off; inactive = mostly below about 26%
PostGolgi ctrl: yeast control strain growth, post-Golgi counter-screen; inhibition, % at 10 µM; 98,000 compounds, 5% hits; efflux-deficient yeast background strain, growth absorbance A615, 16 h
MT1-MMP txn act: activates MT1-MMP transcription. HT1080 MT1-MMP promoter luciferase reporter, luminescence, overnight; active compounds read high. activation factor at 10 µM. 86,000 compounds, 0.16% hits. AID 750;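 active = activation factor of at least 2 for MT1-MMP transcription at 10 µM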
The depositor's hits bear a star; · = no result given. Rule as the data show it, unless noted: active = inhibition above about 30%; inactive = the rest.

SMILES	PostGolgi yeast	Measles CPE	PostGolgi ctrl	MT1-MMP txn act
COc1ccc(C2(CN(C(C)=O)C(C)=O)CCCC2)cc1OC	1	3	39*	1
COC(=O)[C@@H]1C[C@H]2CC[C@H](O)C[C@H]2N1Cc1ccc(-c2ccccc2)cc1	·	·	·	0.5
Cc1ccc(C)c(S(=O)(=O)N2CCN(CC(=O)N3CCc4ccccc4C3)CC2)c1	-6	12	1	1
Cc1c(C(=O)Nc2ccc(OC(F)(F)F)cc2)sc2nc3n(c(=O)c12)CCC3	1	20	20	·
CCCc1nc2ccc(NC(=O)c3cccs3)cc2c(=O)n1Cc1ccc(Cl)cc1	·	5	·	·
CSc1nccc(-c2cc(Cl)sc2Cl)n1	0	19*	12	1.1
O=C(CN1CCN(c2ccccc2)CC1)Nc1ccc(Oc2ccccc2)cc1	4	16	42*	1.1
CC1CCN(c2ncnc3c2cnn3-c2ccccc2)CC1	5	8	32*	1.3
Cc1cccc(NC(=O)CN2CCC(NC(=O)C3CCCCC3)CC2)c1C	·	16	·	·
O=C(Nc1ccc(Cl)c(Cl)c1)Nc1cc(S(=O)(=O)N2CCOCC2)ccc1N1CCCC1	·	10	·	·
CCOC(=O)CSc1cc(CS(=O)c2ccc(Cl)cc2)nc(-c2ccccc2)n1 (centres undefined)	20	45	32*	·
C=CCn1c(COc2cc(C)ccc2C(C)C)nnc1SCC(=O)c1c(N)n(C)c(=O)n(C)c1=O	·	5	·	·
O=C(N/N=C/c1cccc(Br)c1)c1ccc(Cn2cc(Br)cn2)o1	·	11	·	·
CCOC(=O)N1CCN(C(=O)CSCC(=O)Nc2nc(-c3ccc(OC)cc3)cs2)CC1	-12	5	30*	1.7
Cc1ccc([N+](=O)[O-])cc1NC(=O)c1ccoc1C	·	6	·	·
CCc1ccc(-c2csc(NC(=O)COC(=O)CCc3nc4ccccc4s3)n2)cc1	·	5	·	·
CC1(C)Cc2c(sc(NC(=O)c3ccc(Br)o3)c2C#N)CO1	-13	5	3	2.3*
Cc1ccc(Nc2ccc(S(=O)(=O)N3CCOCC3)cc2[N+](=O)[O-])cc1C	·	3	·	·
CC(C)CCN1C(=O)c2ccc(C(=O)NCc3ccco3)cc2C1=O	-1	28	11	1.1
COc1ccc(C2C(C(=O)O)CC(=O)N2C2CCCCC2)cc1 (centres undefined)	-1	48*	6	0.8
CCOc1cc(S(=O)(=O)N2CC=C(c3ccc(F)cc3)CC2)c(OCC)cc1-n1cnnn1	0	11	101*	0.8
C=C(C)COc1ccc(-c2[nH]ncc2-c2ccccc2)c(O)c1	45*	39	62*	1
O=C(/C=C/c1ccccc1[N+](=O)[O-])NCc1cccnc1	·	21	·	·
Cc1cccc(Oc2ncnc3oc(-c4ccccc4)cc23)c1C	-7	17	10	·
O=S(=O)(Nc1ccc(-c2nc3cccnc3s2)cc1)c1ccc(Cl)s1	20	11	48*	·
SMILES	PostGolgi yeast	Measles CPE	PostGolgi ctrl	MT1-MMP txn act
CCC(c1nnnn1Cc1ccccc1)N(Cc1ccco1)Cc1cc2cc(OC)ccc2[nH]c1=O (centres undefined)	0	34	41*	1.2
Cc1ccc(S(=O)(=O)N2CC=C(c3ccc(F)cc3)CC2)cc1	·	6	·	·
Cc1cc(C)cc(NCC(=O)Nc2c(C)cccc2C)c1	3	5	37*	·
O=C(N/N=C1/CCCc2ccccc21)C(c1ccccc1)c1ccccc1	3	13	13	·
Cn1nc(-c2ccc(C(=O)Nc3cccc(Cl)c3)cc2)c2ccccc2c1=O	6	38*	0	1
C=C(C)COc1ccc(-c2[nH]ncc2Oc2cccc(OC)c2)c(O)c1	16	6	30*	1.3
Cc1cc(C)c(CSc2ncc(-c3ccc([N+](=O)[O-])cc3)[nH]2)c(C)c1	5	5	49*	·
CCOC(=O)c1c(OCC)[nH]c2ccc(O)cc12	2	8	-1	1.2
Cn1c(=O)c2c(nc(N3CCc4ccccc4C3)n2Cc2ccc(Br)cc2)n(C)c1=O	-5	4	27	1.3
Cc1cc(N2CCOCC2)nc(-c2ccccc2O)n1	·	6	·	·
CCCNC(=O)Cn1cnc2sc(C(=O)NCCN(CC)CC)c(C)c2c1=O	2	37*	-7	1.2
O=C(NCc1ccco1)C(=O)NCC1OCCCN1S(=O)(=O)c1ccccc1 (centres undefined)	·	9	·	·
CCOC(=O)CC(=O)CSc1nnc2c(n1)[nH]c1ccccc12	-5	7	45*	·
N#Cc1c(SCC(=O)O)nc(N2CCCCC2)c2c1CCCC2	3	5	9	1.3
O=C(C1=C(Nc2ccccc2)c2ccccc2S(=O)(=O)N1)c1ccccc1	·	26*	·	·
O=C(NC(=S)N1CCCc2ccccc21)c1ccccc1	0	26*	1	·
Cc1cccc(N2C(=O)C(Oc3ccc(Cl)cc3Cl)C2C=O)c1C (centres undefined)	·	12	·	·
O=C(CCCN1C(=O)c2ccccc2C1=O)Oc1ccc(F)cc1	-6	16	38*	1.1
CC1SC(=NC(=O)C(C)N2C(=O)c3ccccc3C2=O)NC1=O (centres undefined)	·	24	·	1.2
CCCCCCC(=O)NC(Nc1ccc(S(N)(=O)=O)cc1)C(Cl)(Cl)Cl (centres undefined)	4	32*	8	·
COc1ccccc1NC(=O)Nc1nnc(C(C)C)s1	·	55*	·	1.5
CCOc1ccccc1NC(=S)/C(=C(\[O-])c1ccc2c(c1)OCCO2)[n+]1ccc(CC)cc1	-5	28*	19	·
Cc1cccc(Cn2c(N3CCCCC3C)nc3c2c(=O)[nH]c(=O)n3C)c1 (centres undefined)	1	9	31*	1.1
Cc1occc1C(=O)NNC(=S)NCc1ccccc1	·	25	·	·
Oc1ccc(/C=N/NC(=S)NCc2ccco2)cc1	-5	41*	-1	·
SMILES	PostGolgi yeast	Measles CPE	PostGolgi ctrl	MT1-MMP txn act
CCc1ccccc1NC(=O)/C(=C/c1ccco1)c1ccccc1	-2	4	35*	0.9
Cc1ccccc1S(=O)(=O)c1c(C)cc(-c2ccccc2)[nH]c1=O	-3	21	-7	·
CCCOc1ccc(C2C(C(=O)c3ccco3)=C(O)C(=O)N2CCN2CCOCC2)cc1OC (centres undefined)	13	47*	20	1.1
N#CC1=C(N)NC(SCc2ccc(Br)cc2)=C(C#N)C12CCCCC2	·	7	·	1
CC1CN(C(=O)C2(C)CC2(Cl)Cl)CC(C)O1 (centres undefined)	·	3	·	·
CCC1CCCCN1c1cc(C)nc2cc(-c3cccc(C)c3)nn12 (centres undefined)	-1	7	55*	1
COc1ccc(C2NC(c3ccc(OC)c(OC)c3OC)C(C)C(=O)C2C)c(OC)c1OC (centres undefined)	2	7	3	0.9
